Compound activity: PubChem BioAssay, Buhrlage Lab, Dana-Farber Cancer Institute and Novartis Institutes for BioMedical Research (Cambridge, Mass)
USP10 inh – human USP10 deubiquitinase inhibition. purified USP10, Ub-rhodamine fluorescence, 60 min. inhibition, % at 20 µM. 47,000 compounds, 1.1% hits. AID 1645856. Q14694
Target sequence (Q14694 whole entry, looked up): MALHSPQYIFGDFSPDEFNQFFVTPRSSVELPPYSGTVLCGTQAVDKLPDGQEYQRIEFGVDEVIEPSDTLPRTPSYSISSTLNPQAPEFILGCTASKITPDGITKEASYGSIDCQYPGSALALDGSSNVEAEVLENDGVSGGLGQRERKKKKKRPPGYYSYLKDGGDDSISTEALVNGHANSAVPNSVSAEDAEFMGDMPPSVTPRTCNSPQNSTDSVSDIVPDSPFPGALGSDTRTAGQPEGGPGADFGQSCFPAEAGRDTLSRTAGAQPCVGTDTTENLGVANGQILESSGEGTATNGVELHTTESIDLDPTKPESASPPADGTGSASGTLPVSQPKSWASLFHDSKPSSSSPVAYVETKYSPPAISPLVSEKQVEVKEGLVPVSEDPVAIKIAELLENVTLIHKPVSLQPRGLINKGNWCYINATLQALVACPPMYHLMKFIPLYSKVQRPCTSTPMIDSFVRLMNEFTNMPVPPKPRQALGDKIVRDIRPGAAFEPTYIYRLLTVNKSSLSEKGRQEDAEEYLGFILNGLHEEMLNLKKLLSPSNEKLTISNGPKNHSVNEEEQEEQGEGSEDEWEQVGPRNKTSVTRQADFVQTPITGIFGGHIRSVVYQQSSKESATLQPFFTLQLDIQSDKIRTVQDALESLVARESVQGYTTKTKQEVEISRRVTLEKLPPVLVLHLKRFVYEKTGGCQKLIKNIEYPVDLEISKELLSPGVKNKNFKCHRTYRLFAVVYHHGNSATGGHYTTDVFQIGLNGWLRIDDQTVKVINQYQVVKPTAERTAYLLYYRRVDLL
USP28 inh – human USP28 deubiquitinase inhibition; AID 1645857; inhibition, % at 25 µM; 47,000 compounds, 3% hits; purified USP28, Ub-rhodamine cleavage fluorescence, 30 min; Q96RU2
USP30 inh – inhibitors of human USP30 deubiquitinase. Q70CQ3. inhibition, % at 25 µM. purified USP30, Ub-rhodamine cleavage fluorescence. 47,000 compounds, 5.3% hits. AID 1645860
USP17 inh – human USP17-like deubiquitinase inhibition; inhibition, % at 50 µM; AID 1645855; 47,000 compounds, 6.5% hits; purified USP17, Ub-rhodamine cleavage fluorescence, 3 h
USP8 block – inhibitors of human USP8 deubiquitinase | P40818 | purified USP8, Ub-rhodamine cleavage fluorescence, 30 min | inhibition, % at 20 µM | 47,000 compounds, 4.2% hits | AID 1645853
Large screens that a line does not name were inactive. Shown are actives, neighbours in structure and some others; about 13% of the full set was active somewhere. Rule as the data show it: active = inhibition above about 30%; inactive = the rest.

COc1ccc(-c2nnc3ccc(SCC(=O)N4CCCc5ccccc54)nn23)cc1OC	none
CSc1cccc(NC(=O)c2cnn(-c3ccccn3)c2C(C)C)c1	none
O=C(NCC1CCCO1)c1cnn2c3c(cnc12)CCCCCC3 (stereo unspecified)	none
O=C(COc1ccc(C(=O)OCc2csc(-c3ccccc3)n2)cc1)Nc1cccc(C(F)(F)F)c1	USP30 inh 33, USP17 inh 31
Nc1c(-c2ccncc2)nsc1C(=O)NCc1ccccc1F	none
NC(=O)c1ccc(NC(=O)COC(=O)c2sc3ccccc3c2Cl)cc1	none
CC1CCN(c2nnc(-c3nc(C4CC4)no3)c3ccccc23)CC1	USP30 inh 56.8
Cn1cncc1C(=O)N[C@@H]1C[C@@H](Oc2ccccc2)[C@H](O)[C@H]1O	none
O=C(NCCc1c[nH]c2ccc(F)cc12)c1cn2cc(Cl)ccc2n1	none
COc1cc(NC(=O)c2ccccc2)c(OC)cc1NC(=O)CCC(=O)N(c1ccccc1)c1ccccc1	USP30 inh 58, USP17 inh 62
c1ccc2c(N3CCCC3)nnc(-c3nc(C4CC4)no3)c2c1	none
Cc1nc(-c2ncc[nH]2)cc(C2CCCN(C(=O)c3cnc4ccccc4c3)C2)n1 (stereo unspecified)	none
O=C(Nc1ccc(OC(F)(F)F)cc1)NC1Cc2ccccc2C1	USP8 block 42
Cn1c(=O)c2c(ncn2CCOc2ccc(F)cc2)n(C)c1=O	USP28 inh 33.3
FC(F)(F)c1cnc(N2CCC(c3ncn[nH]3)CC2)c(Cl)c1	USP28 inh 43
Cc1noc2nc(C)n(CC(=O)NCCC3=CCCCC3)c(=O)c12	none
O=C1COc2ccc(C(=O)COC(=O)c3ccccc3O)cc2N1	USP17 inh 36
COc1ccc(CN(C)c2nc3cc(C)nn3c3ccccc23)cc1	none
CN1C(=O)N(CC(=O)N2CCCC2c2cncc(-n3ccnc3)n2)C(=O)C12CCCCC2 (stereo unspecified)	USP8 block 35.6
O=C(Cc1ccc(Cl)cc1)N1CCC2(C1)CN(C(=O)c1cscn1)C2	none
CCCCC[C@H](O)/C=C/C=C/CCCCCCCC(=O)O	none
CCOC(=O)c1cnn(-c2nc3ccccc3s2)c1N=CN(C)C	USP28 inh 68.6, USP30 inh 97.3, USP17 inh 69.9
O=C(Nc1ccccc1N1CCOCC1)c1oc2ccccc2c1COc1ccccc1	none
O=C1NCCN(C(=O)CCn2ccccc2=O)CC1Cc1ccc(-c2ccccc2)cc1 (stereo unspecified)	USP8 block 42
COc1cnc(CSc2ncccn2)cc1OCC(=O)Nc1ccc(C)cc1C	none
Cc1ccc(NC(=O)CSc2nncc3ccccc23)cc1	none
O=C(CSc1nnc(-c2sccc2-n2cccc2)o1)c1ccc(Cl)cc1	USP17 inh 33
O=C(C1COc2ccccc2O1)N1CCN(CC(=O)N(c2ccccc2)C2CCCCC2)CC1 (stereo unspecified)	none
COc1ccc(-c2cc(-c3ccccc3)nc(SCC(N)=O)c2C#N)cc1OC	USP17 inh 75
O=C(NCc1ccccn1)c1nc(-c2ccc3cc[nH]c3c2)no1	none
COc1ccc(CC(=O)NCC2CCCCC2)cc1S(=O)(=O)N1CCOCC1	none (no result: USP17 inh)
Cc1ccc2c(=O)cc(C(=O)Nc3ccnn3Cc3ccccc3)oc2c1	none
COc1ccc(CCn2c(-c3ccccc3)cn3c4c(=O)n(C)c(=O)n(C)c4nc23)cc1OC	USP30 inh 39
COCCN1C(=O)c2ccccc2C(C(=O)Nc2cccnc2)C12CCCCC2 (stereo unspecified)	none
O=C(N[C@@H]1CC[C@@H](Oc2ccccc2)[C@H](O)[C@H]1O)c1cccc(F)c1	none
Cc1noc(C)c1CN1CC[C@H]2O[C@H](C(=O)NCc3ccco3)CC[C@H]21	none
Cc1ccc(NC(=O)NCc2nnnn2-c2ccccc2)cc1	none
O=C(Cn1cnc2cc([N+](=O)[O-])ccc2c1=O)NCc1ccc2c(c1)OCO2	USP8 block 39.1
O=C(CCSc1ccccc1)Nc1ccc(Oc2ccccc2)cc1	USP17 inh 42.2
COc1ccc(OC)c(NC(=O)c2ccc(-n3nnnc3SC)cc2)c1	USP17 inh 80.0
Cc1cccc(NC(=O)C2CCN(S(C)(=O)=O)c3ccccc3O2)c1 (stereo unspecified)	none
O=C(CCc1nc2ccccc2s1)Nc1ccc(F)c(F)c1	none
COc1cccc(CNC(=O)c2ccc3c(c2)NC(=O)C2CCCN32)c1OC (stereo unspecified)	USP17 inh 54.1, USP8 block 70.3
O=C(CSc1nncc2ccccc12)Nc1ccc2c(c1)OCO2	USP30 inh 57
COc1cc(C2c3[nH]c4ccccc4c3C[C@@H]3C(=O)N(Cc4ccco4)CC(=O)N23)cc(OC)c1OC (stereo partly specified)	none
C[C@H](NC(=O)c1cccs1)c1nnc2ccccn12	USP30 inh 30
Cc1c(C)n(CCO)c2ncn3nc(-c4ccc(N(C)C)cc4)nc3c12	none
Cc1cc(=O)n(CC(=O)Nc2ccc(C)c(C)c2)c(N2CCCC2)n1	USP30 inh 35
O=C(NCc1ccc(F)cc1)c1cc(-n2cnnn2)ccc1Cl	USP28 inh 30, USP30 inh 30, USP17 inh 67
O=C(Cn1cc(C(=O)c2ccccc2)c(=O)c2cc3c(cc21)OCCO3)Nc1ccc2c(c1)OCO2	none
Fc1cccc(-c2noc(-c3ccc(N4CCC5(CC4)OCCO5)nc3)n2)c1	none
Cc1ccc(NC(=O)Cn2c(Nc3ccc(F)cc3)nc(C)cc2=O)cc1	USP30 inh 67, USP17 inh 78
COc1ccc(C)cc1NC(=O)NCCc1cn(C)c2ncccc12	none
O=C(Nc1ccc2c(c1)OCCO2)C1CCN(C(=O)c2ccccc2)CC1	USP28 inh 76.2
COc1ccc(S(=O)(=O)N2CCCCC2)cc1NC(=O)COc1cccc(Cl)c1Cl	none
CN1[C@@H](CCC(=O)N2CCN(c3ccccn3)CC2)CNC(=O)[C@@H]2[C@H]1CCN2Cc1ccc(CO)o1	none
O=C(Cn1cc(C(=O)c2ccccc2)c(=O)c2cc(F)ccc21)Nc1ccc2c(c1)OCO2	USP8 block 58.8
COc1ccc(C(=O)Nc2nc(-c3ccc4c(c3)NC(=O)CO4)c(C)s2)cc1OC	USP17 inh 57.7
Cc1ccccc1OCCCn1c(C2CC(=O)N(Cc3ccccc3)C2)nc2ccccc21 (stereo unspecified)	USP30 inh 49
CCOC(=O)c1ccc2[nH]cc(C(C)=O)c(=O)c2c1	none (no result: USP28 inh, USP30 inh)
